The source of these data is PubChem BioAssay.

Each structure is given as a SMILES string. A number with no mark means an inactive call.

A short description of the test: fission yeast growth modulation, primary screen, strain 972, OD600, 24 h, no modulator (AID 1090).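 Also: basal condition with compound alone and no growth modifier present; test concentration not given here.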 As to conditions: S. pombe 972 growth, higher = more signal, called active from +8 up or from −8 down.
For the compound `O=C1CCCC(C2=CCCCC2=O)C1` (stereo not drawn), the z-score was 0.65. For `Cn1c(=O)n2n(c1=O)[C@H]1[C@H](O)[C@@H]3O[C@@H]3C(=NOCc3ccccc3)[C@H]1CC2` the value was -0.41; for `CO[C@H](C1CCCCC1)[C@H](C)C=CCC(=O)OCCCc1ccccc1`, 0.5; for `COC(=O)[C@H](C)NC(=O)CCC1CC(OC(=O)NCc2ccc3c(c2)OCO3)CC2(CCCC(COC(=O)NCC(c3ccccc3)c3ccccc3)O2)O1` (stereo partly drawn), -0.58. For `O=c1n(-c2ccccc2)c(=O)n2n1CC[C@@H]1C(=NOCc3ccccc3)[C@H]3O[C@H]3[C@@H](O)[C@@H]12` the value was -0.326; for `COC(=O)[C@H]1[C@@H](O)[C@@]2(O)c3ccccc3O[C@@]2(c2ccccc2)[C@@H]1c1ccccc1`, 0.226; for `COC(=O)CC=C[C@@H](C)[C@@H](C=NOC(C)CN1CCCc2nc(C)c(C)cc21)OC` (stereo partly drawn), 0.245. Turning to `COC(=O)[C@H](C)NC(=O)CCC1CC(OC(=O)NCCc2ccc(F)cc2)CC2(CCCC(COC(=O)NCc3cccc(C(F)(F)F)c3)O2)O1` (stereo partly drawn), the z-score was 1.18. For `Cc1ccc(S(=O)(=O)N[C@H]2COC(=O)CC=C[C@H](C)[C@@H](NS(=O)(=O)c3ccc(C)cc3)COC(=O)CC=C[C@@H]2C)cc1` the value was 0.518; for `CON=C1[C@H]2CCn3c(=O)n(-c4ccccc4)c(=O)n3[C@H]2[C@H](O)[C@@H]2O[C@H]12`, -1.81. For `C#CCCCON=C1C[C@@H](O)[C@@H](O)[C@@H]2[C@@H]3C(=O)N(C(C)(C)C)C(=O)[C@@H]3CC[C@@H]12` the value was 0.0546.

As for `CO[C@H]1COC(=O)CC=C[C@@H](C)[C@H](NS(=O)(=O)c2ccc(C)cc2)COC(=O)CCC[C@@H]1C`, the z-score was 0.14. As to `COc1ccc(COC(=O)NN=C2C[C@@H](O)[C@@H](O)[C@@H]3[C@@H]4C(=O)N(c5ccc(F)cc5F)C(=O)[C@@H]4CC[C@H]23)cc1`, the z-score is -4.12. For `COc1ccc(O[C@H]2C=C[C@@H](c3ccccc3)O[C@@H]2COC(=O)CCC(C)=NOC[C@@H](O)[C@H]2O[C@@H]3OC(C)(C)O[C@@H]3[C@H]2O)cc1` the value was 0.0839; for `CO[C@H]1COC(=O)CC=C[C@H](C)[C@@H](OC)COC(=O)[C@H](C)COC(=O)CC=C[C@@H]1C`, -0.425.

On to `CCOC(=O)C1=NO[C@]2(C=C(Br)C3(OCCCO3)[C@H]3O[C@H]32)C1`, for which the z-score was -1.06. For `Cc1cc2c(nc1C)CCCCN2CC(C)ON=C1[C@H]2CCn3c(=O)n(-c4ccccc4)c(=O)n3[C@H]2[C@H](O)[C@@H]2O[C@H]12` (stereo partly drawn) the value was -0.167; for `COc1ccc(O[C@H]2C=C[C@@H](c3ccccc3)O[C@@H]2COC(=O)CCC(C)=NO[C@@H]2O[C@H](COC(C)=O)[C@@H](OC(C)=O)[C@H](OC(C)=O)[C@H]2OC(C)=O)cc1`, 1.03. For `Cc1cc2c(c(=O)o1)[C@@H](O)[C@H]1O[C@H]1C2=O` the value was -0.0772; for `CCOC(=O)CCN1C(=O)[C@H]2[C@H]3[C@H](O)[C@H](O)CC(=NNC(=O)OCc4ccccc4)[C@@H]3CC[C@H]2C1=O`, 0.279. For `O=C1[C@H]2[C@H]3[C@H](O)[C@H](O)CC(=NOC[C@@H](O)COCc4ccco4)[C@@H]3CC[C@H]2C(=O)N1C[C@@H]1CCCO1` the value was 1.01; for `CC(C)CON=C1C[C@@H](O)[C@@H](O)[C@@H]2[C@@H]3C(=O)N(C[C@@H]4CCCO4)C(=O)[C@@H]3CC[C@@H]12`, 0.283; for `CON=Cc1ccc(C(=O)N2[C@H](c3ccc(C)cc3)[C@@H](C)CC[C@H]2C(=O)OC)cc1`, -2.

Consider `C[C@@H](c1ccccc1)N1C(=O)[C@H]2[C@H]3[C@H](O)[C@H](O)CC(=O)[C@H]3CC[C@H]2C1=O`, for which the z-score was -0.197.

For `CC(C)CON=C1C[C@@H](O)[C@@H](O)[C@@H]2[C@@H]3C(=O)N(Cc4ccc5c(c4)OCO5)C(=O)[C@@H]3CC[C@H]12`, the z-score is 0.754.

As for `CCN1C(=O)[C@H]2[C@H]3[C@H](O)[C@H](O)CC(=NOCC(C)C)[C@@H]3CC[C@H]2C1=O`, the z-score is -0.666. For `CC(C)=NO[C@H](C)c1cn([C@H](CO)Cc2ccccc2)nn1` the value was -0.594; for `CCCNC(=O)OC[C@H]1O[C@H](c2ccccc2)C=C[C@@H]1Oc1ccc(OC)cc1`, -0.423.
